Values without a mark were called inactive. Inconclusive results are not listed. Activity calls are given as the source filed them. The call rests on the fitted dose curve; in most records, active means well fitted curve in the direction sought with a large enough effect in the repeat runs; inconclusive means weak or mixed curves; inactive means no such curve, though single readings can be large; an effect the other way counts as inactive or inconclusive.

Assay [1] can be described thus: Caspase-3/7 induction in HepG2 cells by small molecules, qHTS assay (AID 1346978). Further: nearly all actives have a fitted effect of over 15% in size. An outline of the steps: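 Caspase-3/7 induction was measured by Caspase-Glo 3/7 luminescence (30 min, room temperature) after a 17 hr compound exposure of wild-type HepG2 cells seeded at 2,000 per well and pre-incubated 5 hr.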
Assay [2] can be described thus: Caspase-3/7 induction in CHO-K1 cells by small molecules, qHTS cell viability counter screen (AID 1346979). Further: nearly all actives have a fitted effect of over 35% in size. Further: potency means the concentration at half of the fitted maximal effect. In short, it runs like this: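 CHO-K1 wt, 1,500 cells/well; 5hr pre-incubation 37C/5% CO2; compound pin transfer (DMSO); 16hr exposure; CellTiter-Fluor added, 1hr, fluorescence read.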
The nature of assay [3]: Caspase-3/7 induction in CHO-K1 cells by small molecules, qHTS assay (AID 1346980). Further: nearly all actives have a fitted effect of over 15% in size. In short, it runs like this: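 Luminescent Caspase-Glo 3/7 read (30min, room temperature) quantified apoptosis induction. Cells were wild-type CHO-K1, treated with compound for 17hr at 37 C and 5% CO2.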
(In general: Quantitative high-throughput screening tests each substance at several concentrations.)

Assay [4] can be described thus: Caspase-3/7 induction in HepG2 cells by small molecules, qHTS cell viability counter screen (AID 1346981). Further: series mostly up to about 92 µM; nearly all actives have a fitted effect of over 30% in size. An outline of the steps: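 Wild-type HepG2 cells (2,000/well) were allowed to settle for 5 hr at 37 C, 5% CO2, then dosed with compounds in DMSO by pin transfer. After 16 hr at 37 C, CellTiter-Fluor was added and fluorescence read 1 hr later.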
Assay [5] has as its target Nuclear receptor subfamily 1 group I member 2 (Homo sapiens) (UniProt O75469). Nature of the assay: Human pregnane X receptor (PXR) small molecule agonists, qHTS assay (AID 1346982). Further: nearly all actives have a fitted effect of over 35% in size. Further: potency means the concentration at half of the fitted maximal effect. In short, it runs like this:
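PXR-Luc HepG2 cells (CYP3A4 promoter-driven luciferase) were seeded in medium with 5% charcoal-stripped FBS, left 5 hr at 37 C, then exposed to compounds in DMSO for 24 hr. Luminescence was read after ONE-Glo addition.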

The target is the same in assay [6]. The assay can be described thus: CYP3A4 induction through human pregnane X receptor (PXR) by small molecules, qHTS assay (AID 1346984). Further: nearly all actives have a fitted effect of over 40% in size. Further: potency means the concentration at half of the fitted maximal effect. In short, it runs like this: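 DPX-2 cells (HepG2 co-transfected with PXR and CYP3A4 promoter-luciferase) treated with compounds 24 h at 37C; luciferin-IPA CYP3A4 substrate 3uM final added for 3 h, then One-Glo; luminescence read. qHTS format.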

The target is the same in assay [7]. The assay can be described thus: Human pregnane X receptor (PXR) activation by small molecules, qHTS assay (AID 1346985). Further: nearly all actives have a fitted effect of over 40% in size. Further: potency means the concentration at half of the fitted maximal effect. In short, it runs like this: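 DPX-2 cells (HepG2 co-transfected with a PXR response element and a CYP3A4-promoter luciferase construct) were seeded at 2,000 per well, rested 5 hr at 37C, then exposed to DMSO-dissolved compounds for 24 hr. Activation was read as luciferase luminescence.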

Assay [8] concerns the target Cytochrome P450 2D6 (Homo sapiens) (UniProt P10635). The assay can be described thus: Cytochrome P450 Family 2 Subfamily D Member 6 (CYP2D6) small molecule antagonists: luciferase reporter qHTS assay (AID 1671196). Further: nearly all actives have a fitted effect of over 50% in size. Further: potency means the concentration at half of the fitted maximal effect. In short, it runs like this:
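CYP2D6 enzyme–substrate mix was held with compound for 10 min at room temperature, then NADPH regeneration solution was added and the reaction ran 1 h at room temperature. Luciferin product was detected by luminescence after 20 min with detection reagent.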
On the technique in general: In a reporter assay the amount or activity of a reporter protein is the signal.

For assay [9], the target named is Cytochrome P450 2C19 (Homo sapiens) (UniProt P33261). Nature of the assay: Cytochrome P450 Family 2 Subfamily C Member 19 (CYP2C19) small molecule antagonists: luciferase reporter qHTS assay (AID 1671197). Further: series mostly up to about 120 µM; nearly all actives have a fitted effect of over 65% in size. In short, it runs like this:
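Inhibition of CYP2C19 was scored from loss of luminescence in a P450-Glo proluciferin substrate assay, NADPH-started and run 1 h at 37C, with ketoconazole as positive control.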

In assay [10] the target is Cytochrome P450 2C9 (Homo sapiens) (UniProt P11712). Nature of the assay: Cytochrome P450 Family 2 Subfamily C Member 9 (CYP2C9) small molecule antagonists: luciferase reporter qHTS assay (AID 1671198). Further: series mostly up to about 120 µM; nearly all actives have a fitted effect of over 50% in size. An outline of the steps: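 Enzyme-substrate mix preincubated with compound 10 min at room temperature; reaction started with NADPH regeneration solution, 1 h 37C. Luminescent luciferin product read after 20 min detection reagent.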
Chain of Cytochrome P450 2C9 (Homo sapiens) (P11712 whole entry, looked up): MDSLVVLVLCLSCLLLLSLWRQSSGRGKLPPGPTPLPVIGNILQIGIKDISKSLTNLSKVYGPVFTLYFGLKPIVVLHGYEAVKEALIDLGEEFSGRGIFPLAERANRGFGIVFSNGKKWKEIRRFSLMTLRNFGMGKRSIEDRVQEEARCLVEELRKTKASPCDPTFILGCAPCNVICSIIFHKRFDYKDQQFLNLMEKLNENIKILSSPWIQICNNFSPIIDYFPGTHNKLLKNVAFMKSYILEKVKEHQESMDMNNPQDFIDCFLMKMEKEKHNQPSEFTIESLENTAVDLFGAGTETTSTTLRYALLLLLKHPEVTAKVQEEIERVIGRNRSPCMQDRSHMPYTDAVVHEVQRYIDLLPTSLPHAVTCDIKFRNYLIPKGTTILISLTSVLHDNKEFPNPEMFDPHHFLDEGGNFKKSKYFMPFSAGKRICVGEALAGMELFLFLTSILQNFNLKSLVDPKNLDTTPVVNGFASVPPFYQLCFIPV

For assay [11], the target named is Voltage-gated inwardly rectifying potassium channel KCNH2 (Homo sapiens) (UniProt Q12809). The assay can be described thus: Human Ether-a-go-go-Related Gene (hERG) channel small molecule antagonists: fluorescence cell-based qHTS assay (AID 1671200). Further: nearly all actives have a fitted effect of over 50% in size. Further: potency means the concentration at half of the fitted maximal effect. An outline of the steps:
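Read-out: thallium influx as a surrogate for potassium, tracked as fluorescence (480 nm ex/540 nm em) every second for 2 min after Stimulus Buffer addition in dye-loaded hERG-U2OS cells.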
(In general: hERG is a cardiac potassium channel; its block is linked to QT prolongation.)

The target in assay [12] is Nuclear receptor subfamily 1 group I member 2 (Rattus norvegicus) (UniProt Q9R1A7). The assay can be described thus: Rat pregnane X receptor (rPXR) activation by small molecules, qHTS assay (AID 1346983). Further: nearly all actives have a fitted effect of over 20% in size. The note with it: rPXR luciferase reporter cells, One-Glo luminescence, 24 h; max activation: hits give high values. An outline of the steps:
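Luminescent readout (One-Glo luciferase, 30 min room temperature) followed 24 hr compound treatment at 37 C of rPXR cells plated 2,000 per well and preincubated 5hr; qHTS format with compounds delivered in DMSO.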

For assay [13], the target named is Cytochrome P450 1A2 (Homo sapiens) (UniProt P05177). The assay can be described thus: Cytochrome P450 Family 1 Subfamily A Member 2 (CYP1A2) small molecule antagonists: luciferase reporter qHTS assay (AID 1671199). Further: nearly all actives have a fitted effect of over 50% in size. Further: potency means the concentration at half of the fitted maximal effect. In short, it runs like this:
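Human CYP1A2 activity measured with a P450-Glo proluciferin substrate; compounds in DMSO preincubated 10 min at room temperature with enzyme-substrate mix, then NADPH regeneration system added for 1 h. Luciferin detection reagent, 20 min, luminescence read.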

The target in assay [14] is Cytochrome P450 3A4 (Homo sapiens) (UniProt P08684). Nature of the assay: Cytochrome P450 Family 3 Subfamily A Member 4 (CYP3A4) small molecule antagonists: luciferase reporter qHTS assay (AID 1671201). In short, it runs like this: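 Luminescent readout (RLU) proportional to CYP3A4 activity, from luciferin generated off a proluciferin substrate. Enzyme–substrate mix plus compound 10 min at room temp, NADPH regeneration 1 h, detection reagent 20 min.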
Chain of Cytochrome P450 3A4 (Homo sapiens) (P08684 whole entry, looked up): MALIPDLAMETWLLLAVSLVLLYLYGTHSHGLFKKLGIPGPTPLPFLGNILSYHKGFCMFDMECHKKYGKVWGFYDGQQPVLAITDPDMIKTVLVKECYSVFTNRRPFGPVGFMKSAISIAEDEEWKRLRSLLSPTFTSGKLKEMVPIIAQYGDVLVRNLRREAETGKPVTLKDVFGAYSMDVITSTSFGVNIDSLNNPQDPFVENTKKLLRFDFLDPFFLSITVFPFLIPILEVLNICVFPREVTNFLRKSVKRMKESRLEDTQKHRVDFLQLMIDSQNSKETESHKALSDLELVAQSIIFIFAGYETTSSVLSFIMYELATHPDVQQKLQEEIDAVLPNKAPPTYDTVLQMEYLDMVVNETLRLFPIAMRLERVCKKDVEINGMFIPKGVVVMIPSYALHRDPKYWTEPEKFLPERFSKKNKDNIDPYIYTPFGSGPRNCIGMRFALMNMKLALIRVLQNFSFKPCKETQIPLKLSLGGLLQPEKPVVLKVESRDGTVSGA
On the % scale 0 is the no-effect control and ±100 the full control effect.

Chain of Nuclear receptor subfamily 1 group I member 2 (Homo sapiens) (O75469 whole entry, looked up): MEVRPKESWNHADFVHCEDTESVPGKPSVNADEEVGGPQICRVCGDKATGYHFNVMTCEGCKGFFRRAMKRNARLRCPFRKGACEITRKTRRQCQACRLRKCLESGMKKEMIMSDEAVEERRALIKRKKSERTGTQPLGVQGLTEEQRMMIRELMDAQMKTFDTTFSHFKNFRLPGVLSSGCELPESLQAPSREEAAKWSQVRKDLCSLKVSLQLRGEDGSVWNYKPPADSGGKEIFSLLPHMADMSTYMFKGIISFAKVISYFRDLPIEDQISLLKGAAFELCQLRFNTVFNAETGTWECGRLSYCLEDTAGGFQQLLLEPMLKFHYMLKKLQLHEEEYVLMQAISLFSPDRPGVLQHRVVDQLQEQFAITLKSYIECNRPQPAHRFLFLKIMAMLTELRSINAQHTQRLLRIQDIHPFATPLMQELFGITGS
Chain of Voltage-gated inwardly rectifying potassium channel KCNH2 (Homo sapiens) (Q12809 whole entry, looked up): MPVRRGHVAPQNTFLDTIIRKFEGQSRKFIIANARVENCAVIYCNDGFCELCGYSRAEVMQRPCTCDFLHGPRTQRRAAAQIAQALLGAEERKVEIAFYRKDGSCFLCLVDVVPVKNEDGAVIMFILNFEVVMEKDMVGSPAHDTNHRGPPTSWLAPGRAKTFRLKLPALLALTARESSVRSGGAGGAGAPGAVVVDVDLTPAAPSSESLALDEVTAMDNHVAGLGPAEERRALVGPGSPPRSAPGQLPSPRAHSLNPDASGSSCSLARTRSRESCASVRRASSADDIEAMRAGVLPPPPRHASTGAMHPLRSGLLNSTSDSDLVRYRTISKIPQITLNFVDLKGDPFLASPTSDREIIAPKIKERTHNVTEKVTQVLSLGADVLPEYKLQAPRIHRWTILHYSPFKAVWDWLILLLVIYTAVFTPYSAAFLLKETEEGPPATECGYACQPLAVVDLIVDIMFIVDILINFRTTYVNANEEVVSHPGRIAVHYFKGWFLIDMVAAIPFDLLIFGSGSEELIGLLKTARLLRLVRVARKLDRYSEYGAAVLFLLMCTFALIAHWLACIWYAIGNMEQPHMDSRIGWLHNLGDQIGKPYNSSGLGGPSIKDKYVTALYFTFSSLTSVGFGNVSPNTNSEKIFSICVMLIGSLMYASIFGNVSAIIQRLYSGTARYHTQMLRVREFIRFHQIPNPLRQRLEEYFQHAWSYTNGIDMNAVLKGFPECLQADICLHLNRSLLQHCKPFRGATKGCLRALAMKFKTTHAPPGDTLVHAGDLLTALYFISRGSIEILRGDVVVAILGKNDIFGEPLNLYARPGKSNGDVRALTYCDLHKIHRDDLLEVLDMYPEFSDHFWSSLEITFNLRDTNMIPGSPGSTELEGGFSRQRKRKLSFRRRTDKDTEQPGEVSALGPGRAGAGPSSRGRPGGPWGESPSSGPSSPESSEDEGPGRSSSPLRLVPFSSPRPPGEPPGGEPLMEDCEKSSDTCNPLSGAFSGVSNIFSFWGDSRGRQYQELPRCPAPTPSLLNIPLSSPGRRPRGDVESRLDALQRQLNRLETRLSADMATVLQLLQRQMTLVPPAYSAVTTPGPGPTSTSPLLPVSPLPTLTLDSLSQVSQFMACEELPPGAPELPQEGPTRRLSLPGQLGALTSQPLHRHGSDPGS
Chain of Cytochrome P450 2C19 (Homo sapiens) (P33261 whole entry, looked up): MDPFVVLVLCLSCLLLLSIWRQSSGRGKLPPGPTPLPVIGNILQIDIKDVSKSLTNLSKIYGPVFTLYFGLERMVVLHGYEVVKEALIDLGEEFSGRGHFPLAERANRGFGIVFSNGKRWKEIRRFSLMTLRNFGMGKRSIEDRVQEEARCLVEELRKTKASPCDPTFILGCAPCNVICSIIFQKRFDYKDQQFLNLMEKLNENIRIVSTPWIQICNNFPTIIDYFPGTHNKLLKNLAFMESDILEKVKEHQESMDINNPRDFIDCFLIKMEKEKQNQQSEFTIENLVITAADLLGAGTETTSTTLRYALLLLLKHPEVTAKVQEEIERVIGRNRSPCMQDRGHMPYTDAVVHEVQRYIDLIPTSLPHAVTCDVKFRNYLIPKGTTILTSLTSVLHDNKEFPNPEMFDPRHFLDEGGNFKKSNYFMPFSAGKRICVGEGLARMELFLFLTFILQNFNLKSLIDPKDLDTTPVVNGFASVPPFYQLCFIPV
Chain of Cytochrome P450 2D6 (Homo sapiens) (P10635 whole entry, looked up): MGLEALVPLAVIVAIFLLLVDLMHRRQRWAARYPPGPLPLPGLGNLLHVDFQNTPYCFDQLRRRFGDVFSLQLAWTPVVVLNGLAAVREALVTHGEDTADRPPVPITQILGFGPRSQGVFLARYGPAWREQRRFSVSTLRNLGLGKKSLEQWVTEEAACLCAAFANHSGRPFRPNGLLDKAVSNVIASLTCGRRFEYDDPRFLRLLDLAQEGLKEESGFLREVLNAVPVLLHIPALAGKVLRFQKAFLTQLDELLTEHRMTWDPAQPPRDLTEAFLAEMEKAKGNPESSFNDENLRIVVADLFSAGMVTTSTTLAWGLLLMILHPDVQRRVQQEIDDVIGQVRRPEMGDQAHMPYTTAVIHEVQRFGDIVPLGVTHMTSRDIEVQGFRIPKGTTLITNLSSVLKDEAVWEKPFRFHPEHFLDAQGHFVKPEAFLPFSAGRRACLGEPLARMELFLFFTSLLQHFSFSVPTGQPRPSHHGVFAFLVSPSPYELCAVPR
Chain of Cytochrome P450 1A2 (Homo sapiens) (P05177 whole entry, looked up): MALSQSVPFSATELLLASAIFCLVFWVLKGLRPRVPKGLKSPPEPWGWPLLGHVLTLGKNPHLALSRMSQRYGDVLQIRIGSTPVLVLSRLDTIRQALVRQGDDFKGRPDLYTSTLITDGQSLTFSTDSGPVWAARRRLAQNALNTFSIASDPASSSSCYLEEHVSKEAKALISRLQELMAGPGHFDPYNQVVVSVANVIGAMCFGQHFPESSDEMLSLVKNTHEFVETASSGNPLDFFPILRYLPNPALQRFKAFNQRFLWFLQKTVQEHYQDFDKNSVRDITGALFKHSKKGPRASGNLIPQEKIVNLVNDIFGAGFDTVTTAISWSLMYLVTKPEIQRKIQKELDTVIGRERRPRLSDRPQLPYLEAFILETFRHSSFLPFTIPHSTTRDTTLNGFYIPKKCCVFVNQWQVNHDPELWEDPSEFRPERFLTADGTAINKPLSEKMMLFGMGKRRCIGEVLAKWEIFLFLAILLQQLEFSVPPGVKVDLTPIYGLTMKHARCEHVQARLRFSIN
Chain of Nuclear receptor subfamily 1 group I member 2 (Rattus norvegicus) (Q9R1A7 whole entry, looked up): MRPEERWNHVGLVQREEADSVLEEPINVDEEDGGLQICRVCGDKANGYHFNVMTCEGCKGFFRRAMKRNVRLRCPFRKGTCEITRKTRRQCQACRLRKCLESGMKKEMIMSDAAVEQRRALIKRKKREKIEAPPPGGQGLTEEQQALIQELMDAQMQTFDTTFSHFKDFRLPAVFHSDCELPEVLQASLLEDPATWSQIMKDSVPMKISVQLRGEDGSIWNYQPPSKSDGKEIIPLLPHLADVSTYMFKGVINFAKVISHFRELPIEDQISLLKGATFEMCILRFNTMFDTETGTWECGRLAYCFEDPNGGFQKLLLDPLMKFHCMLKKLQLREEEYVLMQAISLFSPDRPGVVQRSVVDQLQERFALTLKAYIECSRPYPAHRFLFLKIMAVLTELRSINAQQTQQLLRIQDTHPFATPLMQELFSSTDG

With `CN1CCN(C2=Nc3cc(F)ccc3Cc3ccccc32)CC1`, the Potency result in assay [1], in assay [2], in assay [4], in assay [5], in assay [9] and in assay [10] was “inactive” throughout. In addition, the Potency entry in assay [11] is “inactive”. In addition, the molecule was classed as inactive in assay [3]. The Potency was 25.1 µM (active) in assay [6], 22.4 µM (active) in assay [7] and 4.9 µM (active) in [8].
Consider `O=c1[nH]cnc2c1ncn2[C@@H]1O[C@H](CO)[C@@H](O)[C@H]1O`, for which the Potency entry in assay [1], in assay [4], in assay [5], in assay [6], in assay [7] and in assay [10] was “inactive” each time. Also, the Potency result in assay [13], in assay [11] and in assay [14] was “inactive” throughout. In [2], the Potency was 1.06 µM (active). Moreover, the outcome in assay [3] was inactive. Besides, the max activation in assay [12] was -2.07%.
Regarding `FC(F)(F)C(F)(F)C(F)(F)C(F)(F)C(F)(F)C(F)(F)C(F)(F)C(F)(F)Br`, the Potency entry in [1], in [2], in [4], in assay [5], in [6] and in assay [7] was “inactive” throughout. Further, the Potency result in [8], in assay [9], in assay [10], in assay [13], in [11] and in [14] was “inactive” in each case. Moreover, the molecule was classed as inactive in assay [3]. In addition, in assay [12], the max activation is -2.79%.
On to `NCCC(O)(P(=O)(O)O)P(=O)(O)O`, for which the Potency entry in assay [1], in [2], in assay [4], in assay [5], in assay [6] and in [7] was “inactive” in each case. Further, the Potency result in assay [9], in assay [10], in assay [11] and in [14] was “inactive” throughout. For the same molecule, in [3], the molecule was classed as inactive. The Potency in assay [13] was 24.5 µM (active).
Take `N#CSCC(=O)O`: the Potency entry in [1], in [2], in [4], in [5], in [8] and in assay [9] was “inactive” each time. Besides, the Potency entry in assay [10], in [13], in [11] and in assay [14] was “inactive” in each case. The outcome in assay [3] was inactive.
On to `c1ccc(CN(CC2=NCCN2)c2ccccc2)cc1`, for which the Potency result in assay [1], in assay [2], in assay [4], in assay [5], in assay [6] and in [7] was “inactive” each time. For the same molecule, the Potency result in assay [13] and in [14] was “inactive” each time. Besides, the result in assay [3] was inactive. In addition, the Potency in [11] was 19 µM (active).
Regarding `CCCCc1ccc2nc(NC(=O)OC)[nH]c2c1`, the Potency result in assay [1], in assay [4], in assay [8], in [9], in [10] and in assay [13] was “inactive” in each case. Besides, the Potency entry in [11] and in [14] was “inactive” in each case. The Potency is 1.19 µM (active) in assay [2], 2.98 µM (active) in assay [5] and 4.47 µM (active) in assay [7]. Besides, the outcome in [3] was inactive.
Consider `CN1CCN(c2c(F)cc3c(=O)c(C(=O)O)cn(CCF)c3c2F)CC1`, for which the Potency result in assay [1], in assay [2], in [4], in assay [5], in assay [6] and in [7] was “inactive” throughout. Also, the Potency entry in assay [9], in [10], in assay [13], in [11] and in assay [14] was “inactive” in each case. Besides, the outcome in [3] was inactive.
On to `CCC/C=C/CO`, for which the Potency result in [1], in assay [2], in [4], in assay [5], in assay [8] and in assay [9] was “inactive” throughout. Further, the Potency entry in assay [10], in [13], in assay [11] and in assay [14] was “inactive” in each case. Further, in assay [3], the outcome was inactive.
Take `CC(C)NC[C@@H](O)COc1cccc2ccccc12`: the Potency result in assay [1] and in [2] was “inactive” each time. The result in assay [3] was inactive.

Values taken from PubChem BioAssay (Tox21).
